Activity calls are given as the source filed them.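 Rule for the calls: active = compounds killing one labelled cell type while sparing the other, by normalised counts and ratio limits, not self-fluorescent; inactive = the rest.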
Experiment: differential killing of epithelial or mesenchymal cells, primary screen, imaging, PC-3E GFP, TEM4-18 mCherry, co-culture (AID 1345086);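 note: cells exposed to compound for 72 h before imaging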;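 for red/green cell ratio (normalised): normalised mesenchymal count divided by normalised epithelial count so high means epithelial killing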
Settings: imaging cell counts, at 1 µM; for red/green cell ratio (normalised): actives lie on both sides, counts scaled to control wells, 1 = unselective
[1] = measured here: epithelial PC-3E GFP cell survival
[2] = measured here: mesenchymal TEM4-18 mCherry cell survival

Compound	red/green cell ratio (normalised)	normalised cell number [1]	normalised cell number [2]
C/C(=C\CO)CC[C@H](C)CCC[C@H](C)CCCC(C)C	1.12 (inactive)	0.97	1.09
Cc1c(F)c(F)cc2c(=O)n(N)c(=O)n(C3CC3)c12	0.9 (inactive)	0.79	0.71
COc1cc(CC(=O)O)c(C(C)=O)c(O)c1OC	0.89 (inactive)	1.18	1.06
O=c1c2cc(O)c(O)cc2oc2cc(O)c(C3O[C@H](CO)[C@H](O)[C@@H](O)[C@H]3O)c(O)c12 (some centres not stated)	0.86 (inactive)	0.99	0.85
CC(CC(=O)N1CCOC1=O)N1C(=S)OC[C@@H]1c1ccccc1 (some centres not stated)	1.05 (inactive)	0.85	0.89
CCC1=CC2CN(C1)Cc1c([nH]c3ccccc13)[C@@](C(=O)OC)(c1cc3c(cc1OC)N(C)[C@H]1[C@@](O)(C(=O)OC)[C@H](OC(C)=O)[C@]4(CC)C=CCN5CC[C@]31[C@@H]54)C2 (some centres not stated)	1.47 (inactive)	0.13	0.2
O=c1cc(-c2ccccc2)oc2ccc(O)cc12	1.07 (inactive)	0.91	0.97
NC(CSSCC(N)C(=O)O)C(=O)O (configuration not stated)	0.92 (inactive)	1.24	1.15
COC(=O)C[C@@H]1C2(C)C(=O)C3CC4(OC3(O)C1(C)C)C1=CC(=O)O[C@@H](c3ccoc3)[C@]1(C)CCC42 (some centres not stated)	1.06 (inactive)	0.91	0.96
C=CCSC[C@@H](N)C(=O)O	0.86 (inactive)	1.23	1.06
C/C1=C\[C@H](C)C[C@H](C)[C@@H](C)OC(=O)[C@H](Cc2ccccc2)NC(=O)[C@@H](C)C(=O)C(C)C1O (some centres not stated)	0.99 (inactive)	1.08	1.06
COC(=O)C[C@H]1C(C)(C)C(=O)[C@@H]2CC3=C(CC[C@]4(C)C3=CC(=O)O[C@H]4c3ccoc3)C1(C)C2=O	1.11 (inactive)	0.96	1.06
COc1cc(O)c2c(=O)c(OC)c(-c3ccc(OC)c(OC)c3)oc2c1	1.03 (inactive)	0.82	0.85
O=C(O)CCC(=O)OC1C(CO)O[C@H](Sc2ccccc2)[C@H]2NC(=O)O[C@@H]12 (some centres not stated)	1.26 (inactive)	0.84	1.06
O=C1C=CC2=C3c4cc(O)c(O)cc4C[C@@]3(O)COC2=C1	1.29 (inactive)	1.07	1.38
COc1cc(/C=C/C(=O)O)cc(OC)c1	1.01 (inactive)	0.91	0.93
COC(=O)CNC(=O)c1ccc([C@H](O)c2ccccc2)cn1	0.87 (inactive)	1	0.87
CC(CC(=O)N1C(=O)OC[C@H]1c1ccccc1)N1CCOC1=S (some centres not stated)	0.87 (inactive)	1.09	0.95
C[C@@H]1[C@H](O)[C@@H](C)/C=C/C=C/C=C/C=C/C=C/C=C/C=C/[C@H](OC2O[C@H](C)[C@@H](O)[C@H](N)[C@@H]2O)C[C@@H]2O[C@](O)(C[C@@H](O)C[C@@H](O)[C@H](O)CC[C@@H](O)C[C@@H](O)CC(=O)O[C@H]1C)C[C@H](O)[C@H]2C(=O)O (some centres not stated)	0.82 (inactive)	1.26	1.03
COC(=O)C1O[C@H](O[Si](C)(C)C(C)(C)C)[C@@H](O)[C@@H](OC(=O)c2ccccc2)C1OC(=O)c1ccccc1 (some centres not stated)	0.98 (inactive)	1.18	1.15
CO[C@H]1/C=C/O[C@@]2(C)Oc3c(C)c(O)c4c(O)c(c(/C=N/N5CCN(C)CC5)c(O)c4c3C2=O)NC(=O)/C(C)=C\C=C\[C@H](C)[C@H](O)[C@@H](C)[C@@H](O)[C@@H](C)[C@H](CC(C)=O)[C@@H]1C	0.98 (inactive)	1.05	1.03
C#C[C@]1(O)CCC2C3CCC4=CC(=O)CC[C@@H]4C3CCC21CC (some centres not stated)	1.14 (inactive)	1.07	1.21
C[C@H]1[C@H](C)CC[C@]2(C(=O)O)CC[C@]3(C)C(=CCC4[C@@]5(C)C[C@@H](O)[C@H](O)[C@@](C)(CO)C5CC[C@]43C)[C@H]12 (some centres not stated)	1.16 (inactive)	0.97	1.13
O=C1C[C@@H]2[C@H](Br)[C@@H](O)C[C@@H]2O1	0.73 (inactive)	1.24	0.91
Nc1nc2c(c(=O)[nH]1)NC(CNc1ccc(C(=O)NC(CCC(=O)O)C(=O)O)cc1)=CN2 (configuration not stated)	0.83 (inactive)	1.19	0.99
CO[C@@H]1CC(=O)c2cccc3c2C12Oc1ccc(O)c4c1[C@](O3)(O2)C1O[C@@H]1[C@@H]4O (some centres not stated)	0.98 (inactive)	1	0.98
CC(=O)[C@H]1CCC2C3C=CC4=CC(=O)CC[C@@]4(C)C3CC[C@@]21C (some centres not stated)	0.68 (inactive)	1.28	0.87
Cc1nc(COP(=O)(O)O)cc(CN(CCN(CC(=O)O)Cc2cc(COP(=O)(O)O)nc(C)c2[O-])CC(=O)O)c1[O-].[Mn+2]	0.88 (inactive)	1.27	1.12
COC(=O)[C@H](Cc1ccccc1)NC(=O)/C(=C1\OC(=O)C(c2ccccc2)=C1O)c1ccccc1	0.97 (inactive)	0.92	0.9

From PubChem BioAssay
